Bioassay records (PubChem)
Only some compounds are listed: those with a hit (about 0.9% of all), similar ones and a draw of the others.
TAR Tat displ: HIV-1 TAR-Tat binding disruption; HIV-1 TAR RNA, Tat peptide displacement FRET; hits give high values; z-score (test concentration not listed); hit rate 0.6% among 100,000; active = z-score of 3 or more in at least 2 runs
CDC25B CDK2 inh: human CDC25B-CDK2/CyclinA binding inhibition. HTRF CDC25B-CDK2/CyclinA binding, anti-His/anti-Flag; hits give high values. P30305+P24941. z-score (concentration not given with the values). hit rate 0.72% among 94,000; in the data active = z-score above about 3.2
Of the large screens only hits and unclear results are named; the others gave an inactive call.

COc1ccc(C(=O)OCc2cc(=O)n3oc(C)cc3n2)cc1	none (no result: CDC25B CDK2 inh)
N=C1C(c2nc3ccccc3c(=O)[nH]2)=C(O)CN1Cc1ccc(Cl)cc1	none
Cc1cc(C(=O)C(=O)Nc2nnc(-c3ccco3)s2)c(C)n1-c1cccc(Cl)c1	TAR Tat displ 8.57
CCCCN(CC)CC(=O)Nc1cc(C)c2c(=O)oc3ccccc3c2n1	none
O=C1Nc2c(S(=O)(=O)N3CCCCC3)cc(S(=O)(=O)N3CCCCC3)c3cccc1c23	none
Clc1cccc(CSCc2nc3ccccc3[nH]2)c1	none
Cn1ncc2c1ncn1nc(CSc3nc4ccccc4s3)nc21	none
N#CC1=C2SCN(Cc3ccccc3)CN2C(=O)CC1c1ccc(Br)cc1 (stereo not given)	none
Cc1cc(C(=O)C(=O)Nc2nncs2)c(C)n1-c1ccccc1	none
CC(=O)N1c2ccc(S(=O)(=O)NC(C(=O)Nc3ccc(Cl)cc3)C(C)C)cc2CC1C (stereo not given)	none (no result: CDC25B CDK2 inh)
COc1cccc([C@@H]2Nc3ccc(C(=O)O)cc3[C@@H]3C=CC[C@@H]32)c1	TAR Tat displ 14
Cc1ccc(C(=O)CSc2n[nH]c(-c3ccco3)n2)cc1C	TAR Tat displ 15
Cc1cc(-c2ccccc2)oc2cc3ccccc3c1-2	none (no result: TAR Tat displ)
CCCSC1=C(C#N)C(c2ccc(O)c(OCC)c2)CC(=O)N1 (stereo not given)	none
CCn1c2ccccc2c2cc(CN3CCN(Cc4cccc(OC)c4)CC3)ccc21	CDC25B CDK2 inh 6.7 (no result: TAR Tat displ)
CCCCc1nn2c(=O)cc(CS(=O)(=O)c3nc(-c4ccc(C)cc4)n[nH]3)nc2s1	none (no result: CDC25B CDK2 inh)
Cc1ccc(-c2csc(-c3cc4c([nH]c3=O)CC(c3ccccc3)CC4=O)n2)cc1 (stereo not given)	none
CCc1nnc2sc(NC(=O)c3ccco3)nn12	none
Cc1nc(N2CCN(C)CC2)c2c(C)c(C(=O)N3CCN(c4cccc(Cl)c4)CC3)sc2n1	none (no result: TAR Tat displ)
CSc1sc(C(=O)O)c2c1S(=O)(=O)N(C)c1ccsc1-2	none (no result: TAR Tat displ)
Cc1ccc(C)c(CN2C(=O)N(c3cc(C)ccc3C)C3CS(=O)(=O)CC32)c1 (stereo not given)	none (no result: CDC25B CDK2 inh)
Cc1ccc(/C=C/C(=O)Nc2ncc(Cc3cccc(C(F)(F)F)c3)s2)cc1	none (no result: TAR Tat displ)
CCCNC(=O)c1cn2c3c(ccc(Cl)c3c1=O)OC(C)C2 (stereo not given)	none (no result: CDC25B CDK2 inh)
CCC(C)N(CCCNC(=O)c1sc2nc3n(c(=O)c2c1C)CCCCC3)Cc1ccco1 (stereo not given)	none (no result: CDC25B CDK2 inh)
COc1ccc(S(=O)(=O)c2cnc3cc(OC)c(OC)cc3c2N2CCCCC2)cc1	none
COC(=O)c1cc(NC(=O)c2ccc(-c3cccc([N+](=O)[O-])c3)o2)cc(C(=O)OC)c1	none (no result: TAR Tat displ)
Cc1ccc2nc(Nc3ccc(Br)cc3)c3nnnn3c2c1	none (no result: CDC25B CDK2 inh)
COc1ccc(N2CSC3=C(C#N)C(c4cccc(Br)c4)CC(=O)N3C2)c(OC)c1 (stereo not given)	none
CCOc1ccc2ncc(S(=O)(=O)c3ccc(C)cc3)c(N3CCCC3)c2c1	CDC25B CDK2 inh 5.2
CCOc1cc(C2CC(=O)N3CN(c4ccccc4)CSC3=C2C#N)cc(Br)c1O (stereo not given)	TAR Tat displ 31, CDC25B CDK2 inh 8.8
CCc1cc2c3c([nH]c2cc1S(=O)(=O)Nc1ccc(Cl)cc1F)CCCC3=O	TAR Tat displ 4.3 (no result: CDC25B CDK2 inh)
Cc1sc(-c2c[nH]c3ccccc23)nc1-c1c[nH]c2ccccc12	CDC25B CDK2 inh 18 (no result: TAR Tat displ)
COc1ccc(C(=O)CSc2n[nH]c(-c3ccco3)n2)cc1C	none
Cc1cc(C(=O)C(=O)Nc2nnc(-c3ccco3)s2)c(C)n1-c1ccccc1Cl	TAR Tat displ 33.1
O=C(Cn1nc2c(cc1=O)CCCC2)Nc1ccc(Cl)cc1	none (no result: CDC25B CDK2 inh)
O=C(c1ccc(-n2ccc3ccccc32)s1)N1CCN(C2CCCCC2)CC1	none (no result: CDC25B CDK2 inh)
Cn1c2c(c(=O)[nH]c1=O)C(c1ccc([N+](=O)[O-])o1)C1=C(N2)c2ccccc2C1=O (stereo not given)	TAR Tat displ 3.6
O=C(Cc1csc(-c2ccccc2)n1)Nc1nc(-c2ccccc2)cs1	none
O=c1cc(-c2ccccc2)oc2cc(O)c(O)cc12	TAR Tat displ 29 (no result: CDC25B CDK2 inh)
Cc1ccc(C)c(NS(=O)(=O)c2ccc3c(c2)C(C)(C)C(=O)N3C)c1	none (no result: CDC25B CDK2 inh)
CCOc1ccc(Br)cc1CNc1ccc2[nH]c(=O)[nH]c2c1	CDC25B CDK2 inh 7.5
COc1ccc(N2CSC3=C(C#N)C(c4c(F)cccc4Cl)CC(=O)N3C2)cc1 (stereo not given)	CDC25B CDK2 inh 3.7
C[C@@H]1O[C@@H](OC2O[C@@H](COc3cc(O)c4c(=O)cc(-c5ccc(O)cc5)oc4c3)[C@@H](O)[C@@H](O)[C@@H]2O)[C@H](O)[C@H](O)[C@H]1O (stereo not given in full)	none (no result: CDC25B CDK2 inh)
CC(C)OC(=O)c1ccc2[nH]c3c(c2c1)CCCC3	CDC25B CDK2 inh 18.3
C=CCOc1ccc(CNc2ccc3[nH]c(=O)[nH]c3c2)cc1OC	none
Cc1ccc2c(C)nc(Nc3nc4c(c(=O)[nH]3)CCC4)nc2c1	CDC25B CDK2 inh 10 (no result: TAR Tat displ)
CCCc1cc(C(N)=S)ccn1	TAR Tat displ 22.2 (no result: CDC25B CDK2 inh)
COc1ccc(C2CC(=O)N3CN(c4ccc(OC)cc4OC)CSC3=C2C#N)c(OC)c1 (stereo not given)	none
Cc1cc(C)n(-c2nc3c(c(=O)n2CC(=O)NC(C)(C)C)CCCC3)n1	none (no result: CDC25B CDK2 inh)
O=S(=O)(c1ccc2[nH]c3c(c2c1)CCCC3)N1CCCCC1	none (no result: CDC25B CDK2 inh)
O=C(Nc1nn2c(-c3ccco3)nnc2s1)c1cccc(F)c1	none
CCOc1ccc(S(=O)(=O)Nc2cc3c(c4ccccc24)OC2(C3)N(C)c3ccccc3C2(C)C)cc1 (stereo not given)	CDC25B CDK2 inh 18 (no result: TAR Tat displ)
O=c1[nH]c2ccc(NCc3ccc(-c4ccc(F)cc4)o3)cc2[nH]1	CDC25B CDK2 inh 5.3
Cc1ccc(-c2cc3c4c(C)n(Cc5ccc6c(c5)OCO6)c(C)c4c(C)nn3c2)o1	TAR Tat displ 35.5, CDC25B CDK2 inh 22.9
CCCCN1COc2c(cc(Cl)c3cccnc23)C1	CDC25B CDK2 inh 17
Cc1ccc(C)c2[nH]c(=O)c(CCNC(=O)CCC3CCCCC3)cc12	none (no result: TAR Tat displ)
Cc1cccc(Nc2nc(-c3ccncc3)cs2)n1	none
Cc1oc2c(cc(O)c3ccccc32)c1C(=O)O	CDC25B CDK2 inh 8.6
O=S(=O)(Nc1cccc(-c2nc(-c3ccccc3)co2)c1)c1ccc(Br)cc1	none (no result: CDC25B CDK2 inh)
CC(C)CNc1cc(N2CCOCC2)c2noc3c2c1C(=O)c1ccccc1-3	CDC25B CDK2 inh 9.15
CCOc1cc(CNc2ccc3[nH]c(=O)[nH]c3c2)cc(Br)c1OCC	none
CCOc1cc(C2CC(=O)N3CN(c4ccc(OC)cc4OC)CSC3=C2C#N)ccc1O (stereo not given)	CDC25B CDK2 inh 3.1
CCCSc1ncc(Cl)c(C(=O)Nc2sc3c(c2C(=O)OCC)CCC3)n1	none
CCN(CC)c1ccc(NC(=O)CCc2c(C)nc3c4c(C)cc(C)nc4nn3c2C)c(C)c1	TAR Tat displ 6.4
CC(=O)N1c2ccccc2CC1C(=O)NC1CC1 (stereo not given)	none (no result: CDC25B CDK2 inh)
COc1ccc(C2C=C(C(=O)O)Nc3ncnn32)cc1Cl (stereo not given)	none
c1ccc(-n2cc(-c3ccc4c(c3)OCCO4)[n+]3c2SCCC3)cc1	none (no result: TAR Tat displ)
O=c1cc(-c2ccc(O)cc2)oc2cc(O)cc(O)c12	none
COc1cccc(C2CC(=O)N3CN(C4CCCCC4)CSC3=C2C#N)c1 (stereo not given)	CDC25B CDK2 inh 5.3
Cc1cc(C)nc(NS(=O)(=O)c2ccc(N3C(=O)C4=C(SCCS4)C3=O)cc2)n1	none (no result: TAR Tat displ)
O=C(Nc1nnc(C2CC2)s1)c1sc2ccccc2c1Cl	none (no result: TAR Tat displ)
